{"source": "the supplement of paper PMC10338343", "note": "± gives the standard deviation."}
{"system": "MILI (PIWIL2) piRISC loaded with L1MC piRNA (26 nt)", "test": "pre-steady-state target cleavage rate (min^-1); guide: L1MC piRNA 5'p-UAACUAAAUACUAUGCAAGCUGUAGG; higher = faster piRNA-guided slicing of the target", "settings": "auxiliary factor: 500 nM mouse GTSF1", "experimental": "(§1)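 Cleave-'n-Seq: a library of target RNAs (target site embedded in constant flanks, ACAGCATTCCGCGTTAGTGATATCCG... 5' flank; DNA-blocked outside the site) at 0.1 nM was incubated with 1 nM active mouse MILI or MIWI piRISC (synthetic 5'-monophosphorylated piRNA guide) with or without 500 nM mouse GTSF1 at 33 °C for 1 min to 16 h. Uncleaved targets were sequenced and normalised to non-target controls, and the pooled three trials were fitted to a burst-and-steady-state model to give the pre-steady-state cleavage rate (min^-1; k3 is constrained to at most 1e-4). Sequence is the target site only; target names encode pairing extent (gX:gY) and contiguous / 1-mismatch / 2-mismatch / bulge geometry. Fits with R² ≤ 0 are excluded.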"}
{"sequence": "UCCUGGAACAGCUUCGCAUAGUAUUUAGUUA", "pre-steady-state target cleavage rate": "0.237 ± 0.016"}
{"sequence": "UCCUGCUAGAGCUUCCAUAGUAUUUAGUUA", "pre-steady-state target cleavage rate": "0.246 ± 0.047"}
{"sequence": "UCCUGGUACAGCUUGCAUAGUAAAUAGAAA", "pre-steady-state target cleavage rate": "0.081 ± 0.025"}
{"sequence": "UCCUGGAUGCGCUUGCAUAGUAUUUAGUUA", "pre-steady-state target cleavage rate": "0.239 ± 0.016"}
{"sequence": "UCCUGGAACUGCUUGCAAAGUAUUUAGUUA", "pre-steady-state target cleavage rate": "0.117 ± 0.01"}
{"sequence": "UCCUGGAGCAGCUUGCAUAGUAUUUAGUUA", "pre-steady-state target cleavage rate": "0.333 ± 0.021"}
{"sequence": "UCCUGGAUGUGCUUGCAUAGUAAUUAGAUA", "pre-steady-state target cleavage rate": "0.00915 ± 0.0044"}
{"sequence": "UCCUGGAUGUCCUUGCUUAGUAUUUACUUA", "pre-steady-state target cleavage rate": "0.0556 ± 0.015"}
{"sequence": "UCCUCCUACAGCUUGCUAAGUAUUUACAAA", "pre-steady-state target cleavage rate": "0.0519 ± 0.013"}
{"sequence": "UCCUGGAUCUGCUUGCAUAGUAUUUAGUUA", "pre-steady-state target cleavage rate": "0.229 ± 0.016"}
{"sequence": "UCCUGGAAGUCCUUGCAUAGUAUUUAGUUA", "pre-steady-state target cleavage rate": "0.159 ± 0.018"}
{"sequence": "UCCUGCUACAGCUUGCAUUGUUUUUAGUUA", "pre-steady-state target cleavage rate": "0.0212 ± 0.007"}
{"sequence": "UCCUGGAUCAGCUUGCAUAGUUUUUAGAAA", "pre-steady-state target cleavage rate": "0.0202 ± 0.0088"}
{"sequence": "UCCUCCUACAGCUUGCAUAGUCAUUUAGUUA", "pre-steady-state target cleavage rate": "0.0182 ± 0.0076"}
{"sequence": "UCCUGCUACAGCUUGCAUUGAAUUUAGUUA", "pre-steady-state target cleavage rate": "0.0223 ± 0.0052"}
{"sequence": "UCCUGGAACAGCUUGCAAUAGUAUUUAGUUA", "pre-steady-state target cleavage rate": "0.0492 ± 0.013"}
{"sequence": "UCCUGGAACAGCUUGCUUAGUAUUUAGUUA", "pre-steady-state target cleavage rate": "0.264 ± 0.01"}
{"sequence": "UCCUGGAACAGCUAGCAUAGUAUUUAGUAA", "pre-steady-state target cleavage rate": "0.275 ± 0.03"}
{"sequence": "UCCUGGAACAGUUGCAUAGUAUUUAGUUA", "pre-steady-state target cleavage rate": "0.2 ± 0.014"}
{"sequence": "UCCUCCUACAGGAAGCAUAGUAUUUACAAA", "pre-steady-state target cleavage rate": "0.0698 ± 0.014"}
{"sequence": "UCCUGGAAGAGCAUGCAUAGUAUUUAGUUA", "pre-steady-state target cleavage rate": "0.196 ± 0.015"}
{"sequence": "UCCUGGAACAGCUUGCAUAGUAUAAUCAAA", "pre-steady-state target cleavage rate": "0.0568 ± 0.016"}
{"sequence": "UCCUGGAUGUCGAUGCUUAGUAUUUAGUAA", "pre-steady-state target cleavage rate": "0.0164 ± 0.0045"}
{"sequence": "UCCUGGAACAGCUUGCAUAGUAUUUACAAA", "pre-steady-state target cleavage rate": "0.222 ± 0.048"}
{"sequence": "UCCUGGAUCAGCUUGGAUACUAUUUAGUUA", "pre-steady-state target cleavage rate": "0.0383 ± 0.01"}
{"sequence": "UCCUGGUCCAGCUUGCAUAGUAUUUAGUUA", "pre-steady-state target cleavage rate": "0.232 ± 0.02"}
{"system": "MILI (PIWIL2) piRISC loaded with L1MC piRNA (26 nt)", "test": "pre-steady-state target cleavage rate (min^-1); guide: L1MC piRNA 5'p-UAACUAAAUACUAUGCAAGCUGUAGG; MIWI and MILI are mouse PIWI proteins and EfPiwi is from a freshwater sponge; tags in brackets are library labels; higher = faster piRNA-guided slicing of the target", "settings": "auxiliary factor: none (no GTSF1)", "experimental": "as §1"}
{"sequence": "UCCUGGAACAGCUUCGCAUAGUAUUUAGUUA", "pre-steady-state target cleavage rate": "0.00647 ± 0.0022"}
{"sequence": "UCCUGGAUGUCGAUCCAUAGUAUUUAGAUA", "pre-steady-state target cleavage rate": "< 0.0001"}
{"sequence": "UCCUGGAUGCGCUUGCAUAGUAUUUAGUUA", "pre-steady-state target cleavage rate": "0.0108 ± 0.0028"}
{"sequence": "UCCUGGAACUGCUUGCAAAGUAUUUAGUUA", "pre-steady-state target cleavage rate": "0.00518 ± 0.0021"}
{"sequence": "UCCUGGAGCAGCUUGCAUAGUAUUUAGUUA", "pre-steady-state target cleavage rate": "0.0118 ± 0.0032"}
{"sequence": "UCCUGGAUCUGCUUGCAUAGUAUUUAGUUA", "pre-steady-state target cleavage rate": "0.00944 ± 0.002"}
{"sequence": "UCCUGGAAGUCCUUGCAUAGUAUUUAGUUA", "pre-steady-state target cleavage rate": "0.00649 ± 0.0018"}
{"sequence": "UCCUGCUACAGCUUGCAUUGUUUUUAGUUA", "pre-steady-state target cleavage rate": "0.00289 ± 0.0028"}
{"sequence": "UCCUCCUACAGCUUGCAUAGUCAUUUAGUUA", "pre-steady-state target cleavage rate": "0.00422 ± 0.0022"}
{"sequence": "UCCUGCUACAGCUUGCAUUGAAUUUAGUUA", "pre-steady-state target cleavage rate": "0.00353 ± 0.0025"}
{"sequence": "UCCUGGAACAGCUUGCUUAGUAUUUAGUUA", "pre-steady-state target cleavage rate": "0.00723 ± 0.0021"}
{"sequence": "UCCUGGAACAGCUAGCAUAGUAUUUAGUAA", "pre-steady-state target cleavage rate": "0.00673 ± 0.0025"}
{"sequence": "UCCUGGAACAGUUGCAUAGUAUUUAGUUA", "pre-steady-state target cleavage rate": "0.00668 ± 0.0022"}
{"sequence": "UCCUGGAAGAGCAUGCAUAGUAUUUAGUUA", "pre-steady-state target cleavage rate": "0.00911 ± 0.0029"}
{"sequence": "UCCUGGUCCAGCUUGCAUAGUAUUUAGUUA", "pre-steady-state target cleavage rate": "0.0129 ± 0.0037"}
